Reference: PubChem BioAssay (NCATS)
Inconclusive results are not listed. Active and inactive are the calls of the source. Calls come from the whole dose curve; as a rule, active = well fitted curve in the direction sought with a large enough effect; inconclusive = small, poorly fitted or top-dose-only effect, or another doubt; inactive = no such curve, though single readings can be large; an effect the other way counts as inactive or inconclusive.

Columns and labels:
[1] = target: Rap guanine nucleotide exchange factor 3 (Homo sapiens) (UniProt O95398); test: Confirmatory qHTS for antagonist of cAMP-regulated guanine nucleotide exchange factor 3 (EPAC1) (AID 1645880); note: nearly all actives have a fitted effect of over 55% in size
Sequence of Rap guanine nucleotide exchange factor 3 (Homo sapiens) (O95398 whole entry, looked up): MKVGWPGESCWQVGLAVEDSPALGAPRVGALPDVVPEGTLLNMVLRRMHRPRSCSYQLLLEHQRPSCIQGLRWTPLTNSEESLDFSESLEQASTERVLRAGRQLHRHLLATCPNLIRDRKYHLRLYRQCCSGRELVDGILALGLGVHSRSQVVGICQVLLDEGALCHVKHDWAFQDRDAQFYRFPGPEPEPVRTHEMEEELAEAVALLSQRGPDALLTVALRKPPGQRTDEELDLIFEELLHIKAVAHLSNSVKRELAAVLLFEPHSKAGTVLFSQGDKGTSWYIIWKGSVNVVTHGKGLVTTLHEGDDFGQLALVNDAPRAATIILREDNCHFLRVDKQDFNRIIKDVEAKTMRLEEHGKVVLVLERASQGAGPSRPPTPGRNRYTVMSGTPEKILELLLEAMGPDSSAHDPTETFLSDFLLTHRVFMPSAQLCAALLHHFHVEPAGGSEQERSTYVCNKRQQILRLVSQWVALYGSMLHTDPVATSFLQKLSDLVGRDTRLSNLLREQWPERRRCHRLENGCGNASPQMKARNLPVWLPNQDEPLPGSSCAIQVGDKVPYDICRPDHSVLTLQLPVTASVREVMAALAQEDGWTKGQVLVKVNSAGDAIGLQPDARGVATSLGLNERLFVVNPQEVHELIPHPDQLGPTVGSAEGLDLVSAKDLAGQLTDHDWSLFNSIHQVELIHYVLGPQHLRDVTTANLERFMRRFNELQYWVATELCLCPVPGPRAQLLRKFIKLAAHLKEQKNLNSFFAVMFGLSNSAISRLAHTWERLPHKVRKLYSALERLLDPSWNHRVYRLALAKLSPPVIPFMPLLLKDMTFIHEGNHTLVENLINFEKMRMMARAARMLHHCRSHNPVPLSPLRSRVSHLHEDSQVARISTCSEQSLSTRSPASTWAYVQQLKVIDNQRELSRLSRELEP
Procedure, shortened: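 Nucleotide exchange uses 100 nM EPAC1, 250 nM RAP1B-BODIPY-GDP and 50 uM GDP, with compounds in a concentration-titration series. After 5 min at room temperature, fluorescence (480 nm ex/540 nm em) is read every 5 min for 30 min. Data are normalized to control ATA and DMSO.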

[2] = target: Rap guanine nucleotide exchange factor 3 (Homo sapiens) (UniProt O95398); test: Confirmatory qHTS for agonist of cAMP-regulated guanine nucleotide exchange factor 3 (EPAC1) (AID 1645881); note: nearly all actives have a fitted effect of over 75% in size;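 for activation: EPAC1 catalysed release of BODIPY-GDP from Rap1B seen as fluorescence loss; 100% = effect of cAMP agonist control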
[3] = target: Rap guanine nucleotide exchange factor 4 (Homo sapiens) (UniProt Q8WZA2); test: Confirmatory qHTS for agonist of cAMP-regulated guanine nucleotide exchange factor 4 (EPAC2) (AID 1645884);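 note: nucleotide exchange releases bodipy-GDP from Rap1 and this lowers its fluorescence; nearly all actives have a fitted effect of over 65% in size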; for activation: % is set by controls: 0 for no effect and ±100 for the full control effect
Sequence of Rap guanine nucleotide exchange factor 4 (Homo sapiens) (Q8WZA2 whole entry, looked up): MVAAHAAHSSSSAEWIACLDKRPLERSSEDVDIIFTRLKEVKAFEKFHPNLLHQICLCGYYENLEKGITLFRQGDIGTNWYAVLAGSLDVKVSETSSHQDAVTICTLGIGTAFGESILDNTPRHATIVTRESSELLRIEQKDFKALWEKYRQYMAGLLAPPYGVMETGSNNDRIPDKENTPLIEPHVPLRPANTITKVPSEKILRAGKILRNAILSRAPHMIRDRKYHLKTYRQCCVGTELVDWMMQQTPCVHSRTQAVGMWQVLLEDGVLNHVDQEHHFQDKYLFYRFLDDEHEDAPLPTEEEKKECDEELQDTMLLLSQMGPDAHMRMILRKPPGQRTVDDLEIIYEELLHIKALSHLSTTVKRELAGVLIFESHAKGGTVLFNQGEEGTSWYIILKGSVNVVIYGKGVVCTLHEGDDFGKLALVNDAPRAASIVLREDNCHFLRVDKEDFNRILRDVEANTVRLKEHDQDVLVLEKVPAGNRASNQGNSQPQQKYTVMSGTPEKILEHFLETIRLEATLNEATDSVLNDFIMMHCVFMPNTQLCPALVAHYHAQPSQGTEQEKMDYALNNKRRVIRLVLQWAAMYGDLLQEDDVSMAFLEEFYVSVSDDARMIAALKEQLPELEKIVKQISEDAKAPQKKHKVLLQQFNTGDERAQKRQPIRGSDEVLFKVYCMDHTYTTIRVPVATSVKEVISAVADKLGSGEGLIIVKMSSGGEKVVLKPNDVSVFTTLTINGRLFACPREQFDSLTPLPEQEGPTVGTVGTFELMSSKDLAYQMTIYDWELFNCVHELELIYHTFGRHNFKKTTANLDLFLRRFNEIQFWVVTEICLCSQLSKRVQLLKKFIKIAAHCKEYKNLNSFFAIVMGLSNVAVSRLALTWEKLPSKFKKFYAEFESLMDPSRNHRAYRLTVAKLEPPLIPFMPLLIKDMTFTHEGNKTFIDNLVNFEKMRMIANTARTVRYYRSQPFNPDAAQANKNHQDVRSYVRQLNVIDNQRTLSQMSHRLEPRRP

[4] = target: Rap guanine nucleotide exchange factor 4 (Homo sapiens) (UniProt Q8WZA2); test: Confirmatory qHTS for antagonist of cAMP-regulated guanine nucleotide exchange factor 4 (EPAC2) (AID 1645885); note: nearly all actives have a fitted effect of over 25% in size; for activity change, negative = inhibition: % is set by controls: 0 for no effect and ±100 for the full control effect
[5] = target: Rap guanine nucleotide exchange factor 3 (Homo sapiens) (UniProt O95398); test: Counterscreen qHTS for antagonist of cAMP-regulated guanine nucleotide exchange factor 3 (EPAC1) (AID 1645888);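 for activity change, negative = inhibition: fluorescence loss as bound BODIPY-GDP is released from Rap1B; % of control where 0% means no effect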
Procedure, shortened: (§1)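 Measured: fluorescence of BODIPY-GDP bound to Rap1B, which falls as exchange proceeds. Conditions include 50 uM competing GDP, 5 and 30 min reads, and a later cAMP challenge for antagonist detection.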

[6] = target: Rap guanine nucleotide exchange factor 3 (Homo sapiens) (UniProt O95398); test: Counterscreen qHTS for agonist of cAMP-regulated guanine nucleotide exchange factor 3 (EPAC1) (AID 1645889); note: nearly all actives have a fitted effect of over 40% in size; for activation: % of control where 0% means no effect
Procedure, shortened: as §1
Potency is the fitted concentration of half-maximal effect.

O=C(Nc1ccc(Cl)cc1C(=O)O)c1ccc2c(c1)C(=O)N(Cc1ccco1)C2=O
active: Potency [1] 39.8 µM
inactive: Potency [2] | activation [3] -2.6% [at 17.1 µM, percent relative to cAMP agonist control] | Potency [4] | activity change, negative = inhibition [5] -16.1% [at 30.8 µM] | activation [6] 16.2% [at 30.8 µM]

C=CCc1c(C)c(C#N)c2nc3ccccc3n2c1N1CCCCC1
inactive: Potency [1] | Potency [2] | Potency [3] | Potency [4] | Potency [5] | Potency [6]

CN(C)CCCN(C(=O)COc1ccc(Cl)cc1)c1nc2cc3c(cc2s1)OCCO3
inactive: Potency [1] | Potency [2] | Potency [3] | Potency [4] | Potency [5] | Potency [6]

CCOC(=O)c1cc2c(=O)n3ccccc3nc2n(Cc2ccco2)c1=NC(=O)c1ccc(Br)cc1
inactive: Potency [2] | Potency [3] | outcome [4] inactive [at 12.7 µM] | Potency [5]
active: Potency [1] 75.7 µM

O=C(O)CCc1ccc(-c2ccccc2)n1-c1cccc(Br)c1
inactive: Potency [1] | Potency [2] | Potency [3] | outcome [4] inactive; activator; fitted 0.0054 uM [at 12.7 µM] | Potency [5] | Potency [6]

Cc1ccc(S(=O)(=O)Nc2ccccc2N2CCCCC2)cc1
inactive: Potency [1] | Potency [2] | activation [3] 1.85% [at 17.1 µM, percent relative to cAMP agonist control] | Potency [4] | activity change, negative = inhibition [5] -22.5% [at 30.8 µM] | activation [6] 18.9% [at 30.8 µM]

COCC(=O)Oc1c(Sc2ccc(C)cc2)c(C)nn1C(C)(C)C
inactive: Potency [1] | Potency [2] | Potency [3] | Potency [4] | Potency [5]

CCCCC(=O)N(c1ccc(C(=O)O)cc1)c1nc(-c2ccc(Cl)cc2)c(CC)s1
active: Potency [1] 50.1 µM
inactive: Potency [2] | activation [3] 5.89% [at 17.1 µM, percent relative to cAMP agonist control] | Potency [4] | activity change, negative = inhibition [5] -5.84% [at 30.8 µM] | activation [6] 19.6% [at 30.8 µM]

C[C@@H](NC(=O)C1(c2ccccc2)CCN(C(=O)OC(C)(C)C)CC1)C(=O)N[C@@H](C(=O)O)c1ccccc1
active: Potency [1] 42.6 µM | Potency [4] 42.6 µM
inactive: Potency [2] | Potency [3] | Potency [5] | Potency [6]

COc1ccccc1NC(=O)c1sc2nc(C)c(C(=O)Nc3ccc(C)cc3C)c(-c3ccco3)c2c1N
inactive: Potency [1] | Potency [2] | Potency [3] | outcome [4] inactive [at 12.7 µM] | Potency [5]

Cc1ccc(-c2csc(NC(=O)c3ccc(Br)cc3)c2C(=O)O)cc1
inactive: Potency [2] | Potency [3] | Potency [4] | Potency [5] | Potency [6]
active: Potency [1] 33.8 µM

O=C(Cc1ccccc1Cl)Nc1ccc(S(=O)(=O)Nc2nccs2)cc1
inactive: Potency [1] | Potency [2] | Potency [3] | Potency [4] | Potency [5]

CCOC(=O)Cn1c(=O)oc2cc(S(=O)(=O)Nc3c(C)cc(C)cc3C)ccc21
inactive: Potency [1] | Potency [2] | activation [3] 4.43% [at 17.1 µM, percent relative to cAMP agonist control] | Potency [4] | activity change, negative = inhibition [5] -16.5% [at 30.8 µM] | activation [6] 25.1% [at 30.8 µM]

CCOC(=O)Cc1nnc(NC(=O)CSc2nnc3c(n2)[nH]c2ccccc23)s1
active: Potency [1] 44.7 µM
inactive: Potency [2] | activation [3] 6.98% [at 17.1 µM, percent relative to cAMP agonist control] | Potency [4] | activity change, negative = inhibition [5] -37.4% [at 30.8 µM]

C=CCOc1ccc(/C=C2\SC(=S)N(NS(=O)(=O)c3ccc(C)cc3)C2=O)cc1
inactive: Potency [2] | Potency [3] | Potency [4] | Potency [5] | Potency [6]
active: Potency [1] 21.3 µM

Cc1ccc(S(=O)(=O)/N=C2/NC(=O)/C(=C/c3ccccc3)S2)cc1
inactive: Potency [2] | Potency [3] | Potency [4] | Potency [5] | Potency [6]
active: Potency [1] 42.6 µM

O=c1[nH]c2cc3c(cc2cc1CN(Cc1ccccc1)Cc1nnnn1Cc1ccco1)OCCO3
inactive: Potency [2] | Potency [3] | Potency [4] | Potency [5] | Potency [6]
active: Potency [1] 42.6 µM

CN(C)C(=O)CSc1nc(-c2ccccc2)c(-c2ccccc2)o1
inactive: Potency [1] | Potency [2] | activation [3] 5.35% [at 17.1 µM, percent relative to cAMP agonist control] | Potency [4] | activity change, negative = inhibition [5] 3.97% [at 30.8 µM] | activation [6] 9.57% [at 30.8 µM]

O=C(O)COc1ccc(NC(=O)C(c2ccccc2)c2ccccc2)cc1
inactive: Potency [1] | Potency [2] | Potency [3] | Potency [5] | Potency [6]
active: Potency [4] 33.8 µM

Nc1ccc2c3c(cccc13)-c1ccccc1-2
inactive: Potency [1] | Potency [4] | Potency [5]
active: Potency [2] 100 µM | Potency [3] 100 µM

c1ccc(OCCCn2ccnc2)cc1
inactive: Potency [1] | Potency [2] | Potency [3] | Potency [4] | Potency [5] | Potency [6]

O=C(c1ccc(Br)o1)N1CCN(c2ccc3nnc(-c4ccc(F)cc4)n3n2)CC1
inactive: Potency [1] | Potency [2] | activation [3] -1.27% [at 17.1 µM, percent relative to cAMP agonist control] | Potency [4] | activity change, negative = inhibition [5] -4.8% [at 30.8 µM] | activation [6] 25.2% [at 30.8 µM]

Cc1ccc(N2NC(=O)/C(=C\c3cc4c(cc3[N+](=O)[O-])OCO4)C2=O)cc1C
inactive: Potency [2] | Potency [3] | Potency [4] | Potency [5] | Potency [6]
active: Potency [1] 75.7 µM

O=[N+]([O-])c1cc(-c2ccccc2)cc([N+](=O)[O-])c1O
inactive: Potency [2] | Potency [3] | Potency [5] | Potency [6]
active: Potency [1] 75.7 µM | Potency [4] 42.6 µM

CC(=O)N1CCc2cc(Br)cc(S(=O)(=O)NCCCN(C)Cc3ccccc3)c21
inactive: Potency [1] | Potency [2] | Potency [3] | Potency [5] | Potency [6]
active: Potency [4] 23.9 µM

O=[N+]([O-])c1cc(Cl)ccc1NCCc1ccccn1
inactive: Potency [1] | Potency [2] | activation [3] -1.04% [at 17.1 µM, percent relative to cAMP agonist control] | Potency [4] | activity change, negative = inhibition [5] -15.1% [at 30.8 µM] | activation [6] -0.252% [at 30.8 µM]

CN1/C(=C\C=C(/C#N)C(=O)Nc2ccccc2F)C(C)(C)c2ccccc21
inactive: Potency [1] | Potency [4] | Potency [5]
active: Potency [2] 100 µM | Potency [3] 100 µM | Potency [6] 14.1 µM

O=C(CSc1nc2c([nH]c3ccccc32)c(=O)n1-c1ccccc1F)Nc1cccc(Cl)c1
inactive: Potency [1] | Potency [2] | Potency [3] | Potency [4] | Potency [5] | Potency [6]

CC(Oc1ccccc1)C(=O)Nc1nnc(S(=O)(=O)N2CCCCC2)s1 (stereo unspecified)
inactive: Potency [1] | Potency [2] | Potency [3] | Potency [4] | Potency [5] | Potency [6]

COC(=O)c1c(SC)nc2ccccc2c1OCc1cc(C)ccc1C
inactive: Potency [1] | Potency [2] | Potency [3] | Potency [4] | Potency [5] | Potency [6]

Cc1ccc(-c2csc(NS(=O)(=O)c3cccc(F)c3)n2)o1
inactive: Potency [2] | activation [3] -0.922% [at 17.1 µM, percent relative to cAMP agonist control] | Potency [4] | activity change, negative = inhibition [5] -6.02% [at 30.8 µM] | activation [6] 14.9% [at 30.8 µM]
active: Potency [1] 14.1 µM

Cc1nnnn1-c1ccc(CC(=O)O)cc1
inactive: Potency [1] | Potency [2] | activation [3] -2.24% [at 17.1 µM, percent relative to cAMP agonist control] | Potency [4] | activity change, negative = inhibition [5] -6.83% [at 30.8 µM] | activation [6] -1.16% [at 30.8 µM]

O=C(OCc1c(-c2ccccc2)ncc2ccccc12)c1ccco1
inactive: Potency [1] | Potency [2] | Potency [3] | Potency [4] | Potency [5] | Potency [6]

COn1c(-c2ccc(Cl)cc2Cl)nc2ncccc21
active: Potency [4] 84.9 µM
inactive: Potency [1] | Potency [2] | Potency [3] | Potency [5] | Potency [6]

Cc1ccccc1C(=O)/C(C#N)=N/Nc1c(C)n(C)n(-c2ccccc2)c1=O
inactive: Potency [2] | Potency [3] | Potency [6]
active: Potency [1] 42.6 µM | Potency [4] 67.5 µM | Potency [5] 79.4 µM

C/C(=N\NC(=O)C1CC1)c1cccs1
inactive: Potency [1] | Potency [2] | Potency [3] | Potency [4] | Potency [5] | Potency [6]

Cc1nc(SC(C)C(=O)NCC2CCCO2)c2cc(-c3ccccc3)sc2n1 (stereo unspecified)
inactive: Potency [1] | Potency [2] | Potency [3] | Potency [4] | Potency [5] | Potency [6]

Cc1ccc2nc(NC(=O)CSc3ncnc4c3oc3ccccc34)sc2c1
inactive: Potency [1] | Potency [2] | Potency [3] | Potency [4] | Potency [5] | Potency [6]

O=C1CSC2(C(=O)N(Cc3cccc(C(F)(F)F)c3)c3ccccc32)N1c1ccc(F)c(F)c1 (stereo unspecified)
inactive: Potency [1] | Potency [2] | Potency [3] | Potency [4] | Potency [5] | Potency [6]

Nc1ccc2ccccc2c1C(=O)c1ccccc1
inactive: Potency [1] | Potency [2] | Potency [3] | Potency [4] | Potency [5] | Potency [6]

C[n+]1cc(C(=O)N2CCCCC2)ccc1/C=C/c1c[nH]c2ccccc12
active: Potency [2] 89.1 µM
inactive: Potency [1] | activation [3] 10.6% [at 17.1 µM, percent relative to cAMP agonist control] | Potency [4] | activity change, negative = inhibition [5] -7.76% [at 30.8 µM] | activation [6] 14.5% [at 30.8 µM]

C/C(=C\c1ccco1)CN1CCN(Cc2ccc(C)o2)C(CCO)C1 (stereo unspecified)
inactive: Potency [1] | Potency [2] | Potency [3] | Potency [4] | Potency [5] | Potency [6]
